Among the data in ChEMBL document CHEMBL4513216, “Probing the Open Global Health Chemical Diversity Library for Multistage-Active Starting Points for Next-Generation Antimalarials” (ACS Infect Dis, 2020) are INHIBITION values, retold here.

In all, about 69,000 compounds went through this assay and about 8,600 (12%) showed an effect of 50% or more. The list comes from a sample in which strong results are over-represented; it also holds similar structures and randomly drawn compounds.

In the experiment the test system is Plasmodium berghei. The experiment is described as follows: Screen against P. berghei liver stage (PbLuc), transformed with Luciferase, at 10uM. Conditions: tested at 10 uM. In kind it is functional, HepG2.
Turning to `O=C(NCC1CC1)[C@@H]1CCO[C@@H]2CCN(Cc3ccco3)C[C@H]21`, the INHIBITION worked out at -22.8%. For `CCOC(=O)c1cnn(C2CCN(C(=O)CC3C=CCC3)CC2)c1N` (centres undefined), the INHIBITION worked out at 29.8%. Take `CC(=O)Cn1ncc(N2CCOCC2)cc1=O`: the INHIBITION is -10.5%. Take `Cc1cc(C)c(NC(=O)Nc2cnn(CC(O)CN(C)C)c2)c(C)c1` (centres undefined): the INHIBITION was determined as 35.4%. For the compound `CCc1cc(N2CCC3(CCCNC3=O)C2)nc(N2CCOCC2)n1` (centres undefined), the INHIBITION came to 70.3%.

Take `COc1cc(C(=O)N(Cc2ccco2)C2CC2)cc2c1OCCO2`: the INHIBITION is reported as -2.37%. The value for `CNC(=O)C1(C)CN(c2nc(C)cc(C)n2)CCO1` (centres undefined) was -3.94%. Consider `CC(CCN1CCC(n2cc(CCO)nn2)CC1)c1ccccc1` (centres undefined), for which the INHIBITION came out at 24.9%. With `Cc1noc(CNC(=O)CN(C)c2nc3c(F)cccc3s2)n1` the figure was 47%; with `CC(=O)c1c(F)cccc1NCC(O)C(C)(C)C` (centres undefined), 30.5%.

Regarding `CCC(=O)N1CCC(c2ncc3c(n2)CCNC3)CC1`, the INHIBITION is 37.6%. On to `CCc1nc(CN(C)C2CCN(Cc3nc(C4CC4)no3)C2)no1` (centres undefined), for which the INHIBITION was -31.6%. For the compound `CCn1c(NCc2cccnc2)nc2c(C)nn(C)c2c1=O`, the INHIBITION is -9.73%.

Regarding `O=c1ccc(-n2ccnc2)nn1CCNS(=O)(=O)c1ccc(Br)cc1`, the INHIBITION is 59.3%. For the compound `CC(=O)N1CCc2ccc(NC(=O)c3cn(C)nn3)cc2C1`, the INHIBITION is recorded as 24.2%. With `CCn1ccnc1CN1CCOC(Cn2cccn2)C1` (centres undefined) the figure was 37.9%; with `O=C(NCc1nnc2n1CCC2)c1cn(-c2ccccc2)nn1`, 13.6%; with `O=C(CN1CCCC1)N1CCCC(CNS(=O)(=O)Cc2ccccc2)C1` (centres undefined), 51.3%. The value for `O=C(NCCNc1ncccn1)N1CCN(c2nccs2)CC1` was -14.6%; that for `N#Cc1ccc(Nc2nc3c(s2)C(=O)CN(CC2CC2)C3)cc1` was -15.2%; that for `COc1ccc(CNc2cccnc2-n2cccn2)c(OC)c1OC` was 41.5%. For the compound `Cc1nc(-n2cnnc2)ccc1-c1cccc2c1CCNC2`, the INHIBITION amounted to 61.1%.

For `CCN(c1ccc(C(=O)NCCCN2CCCCC2)cc1)S(=O)(=O)CC`, the INHIBITION is reported as 21.7%. As to `CN(C)C(=O)N1CCN(c2cc(N3CCCC3CO)ncn2)CC1` (centres undefined), the INHIBITION is on record as -3.68%. With `CCn1nc(CC(C)C)cc1C(=O)N1CC(c2ccncc2)C1` the figure was 57.4%; with `COc1ccc2cc(C3CN(C(=O)CCNC(C)=O)CCO3)ccc2c1` (centres undefined), 81.9%; with `COc1ncccc1C(=O)N1CC[C@H]2C[C@@H](c3noc(C)n3)O[C@@H]2C1`, 15.4%.

As for `CC(NC(=O)c1cccs1)C(=O)NS(=O)(=O)c1cccc(C#N)c1` (centres undefined), the INHIBITION is 49.9%. With `O=C(c1cccnc1)N1CCN(CC2CC2)c2ncccc2C1` the figure was -18.4%.

With `O=C1N(Cc2ccc(F)c(F)c2)CCCC12CCN(C1CCCCC1)C2` (centres undefined), the INHIBITION worked out at 81.7%. Take `Cc1ccc(-c2c(-c3ccccc3)ncn2CCCN2CCOCC2)o1`: the INHIBITION stood at 20.1%.

`CC(C)n1cc(CN2CCCN(C(=O)CC3CCCO3)CC2)cn1` (centres undefined): the INHIBITION is on record as -4.94%. Turning to `N#Cc1ccc(OCCN2CCNC(=O)C2c2cccs2)cc1` (centres undefined), the INHIBITION is recorded as 3.04%. Regarding `O=C(NCCCNc1ccc(C(F)(F)F)cn1)c1ccc(F)cc1`, the INHIBITION amounted to 67.3%. Take `Cc1cc(CN2CCN(C(=O)NC(C)Cn3cccn3)CC2)no1` (centres undefined): the INHIBITION stood at -17.78%. On to `O=C(C1CNCCN1C(=O)CCc1cccnc1)N1CCOCC1` (centres undefined), for which the INHIBITION stood at 42.1%. `CCNC(=O)NC(c1ccc(C)cc1)c1cccc(S(C)(=O)=O)c1` (centres undefined): the INHIBITION is recorded as 31.7%. As for `CCCNC(=O)c1cc(C(C)C)nc(N2CCCC2)n1`, the INHIBITION was 32.5%. In the case of `O=C(c1cnccn1)N1CC[C@H]2[C@@H]1CCC(=O)N2c1cccnc1`, the INHIBITION was found to be 22.9%. Regarding `OCC1(O)CCN(c2ccnc3c(C(F)(F)F)cccc23)CC1`, the INHIBITION was determined as 17.5%.

For `CCC1c2ccsc2CCN1C(=O)NCc1cc(C)on1` (centres undefined), the INHIBITION is recorded as 11.915%. With `Cc1ccc(CN2CC(O)CN(C(=O)C3CC3)CC2=O)cc1` (centres undefined) the figure was 7.85%; with `Cc1cc(-c2nccs2)nc(C2CCN(Cc3ccc(F)cc3)CC2)n1`, 52.7%; with `O=C(c1ccc2nccnc2c1)N1CCN(CCO)[C@@H]2CS(=O)(=O)C[C@@H]21`, 41.5%. With `Cc1noc(C)c1CN1CCCCC1CCc1ccc(O)cc1` (centres undefined) the figure was 12.6%. On to `COc1ccc2[nH]cc(-c3ccnc(N4CCC(C)CC4)n3)c2c1`, for which the INHIBITION is 36.7%. With `O=C(NCC1CC1)C1CCC2(CCN(C(=O)c3cccs3)CC2)O1` (centres undefined) the figure was -14.7%; with `O=C(NCc1nccn1CCc1ccccc1)NCC1(O)CCC1`, -4.15%. The value for `CO[C@H]1CN(C(=O)c2ccccn2)[C@@H]2CCCO[C@H]12` was 36.4%. As to `CCOC(=O)CNc1nc(C(C)(C)C)nc2c1cnn2C`, the INHIBITION was 51.3%. Turning to `COCCN1C(=O)c2ccc(C(=O)NCCc3c[nH]cn3)cc2C1=O`, the INHIBITION is 68.4%. For `CCn1nccc1CN(C)C(=O)Cn1cc2c(n1)c(C)nn2CC`, the INHIBITION was found to be 35%. For the compound `CC(C)N(CCNc1nc(C2CCCC2)nc2c1cnn2C)C(C)C`, the INHIBITION is reported as 81.1%. The value for `Cc1cc(C)n(CC2CN(c3nnc(C)c(C)c3C#N)CCO2)n1` (centres undefined) was 53.1%; that for `Cc1ccc(CN2C[C@H](N(C)Cc3cncnc3)[C@H]3OCCC[C@H]32)o1` was -3.77%; that for `CCN(CC)CCN(C)Cc1cn(C)nc1-c1ccc2c(c1)OCCO2` was 39.4%. Turning to `CN(CCc1cccs1)C(=O)Nc1cnn(CC2CCCO2)c1` (centres undefined), the INHIBITION was found to be 6.33%. For the compound `CCNC(=O)N1CCC(NC(=O)NCCc2cc3ccccc3o2)C1` (centres undefined), the INHIBITION worked out at -43.8%.

Consider `CC(O)CN(Cc1cccc(C(N)=O)c1)c1ccccc1` (centres undefined), for which the INHIBITION was found to be 28.9%. The value for `O=C(NC1CC1)N1C[C@@H]2CCN(C(=O)c3cscn3)[C@@H]2C1` was -1.28%. As for `CN(C)C(=O)CO[C@H]1CN(Cc2ccc(F)cc2)[C@@H]2CCCO[C@H]12`, the INHIBITION stood at 25.1%.

Consider `CCCN1CCc2nc(SCc3ccccc3)[nH]c(=O)c2C1`, for which the INHIBITION was 17.7%. For the compound `O=C(NCCN1CCCS1(=O)=O)c1scnc1Cl`, the INHIBITION is reported as 40.2%. With `Cc1n[nH]c(C)c1S(=O)(=O)N(C)Cc1nn(C)c(Cl)c1Cl`, the INHIBITION is 23.8%. Regarding `c1csc(CN2CCC3(CC2)CCN(CC2CCOCC2)C3)n1`, the INHIBITION is -8.85%. Regarding `O=C(CCC(=O)Nc1nnc(C2CCCCC2)s1)NCC1CCCO1` (centres undefined), the INHIBITION is reported as 18.4%.

For `CCN(CC)c1ncccc1CNCc1ccc(-c2ccn[nH]2)s1`, the INHIBITION stood at 27.6%.

With `CN(C)C(=O)c1cnc2n1CCN(Cc1ccsc1)C2`, the INHIBITION was determined as 3.11%. Turning to `CCc1ccc(S(=O)(=O)N2Cc3c(CN(C)C)nn(C)c3C2)cc1`, the INHIBITION is listed as 72%. For the compound `c1ccc(OCc2cscn2)c(CNC2CCc3ncnn3C2)c1` (centres undefined), the INHIBITION is on record as 3.1%. Regarding `OC(COCc1cccs1)CSc1nnc2ccccn12` (centres undefined), the INHIBITION turned out to be 56.5%.

On to `Cc1nc(C)n(CC2CCCCN2Cc2ncc(C(C)(C)C)o2)n1` (centres undefined), for which the INHIBITION is 31%. Regarding `Cc1nc(CN2C(=O)C[C@H]3[C@H]2CCN3C2CCOC2)cs1` (some centres undefined), the INHIBITION turned out to be -43.1%. Take `Cn1cnnc1S(=O)(=O)C1CCN(S(=O)(=O)c2ccccc2F)CC1`: the INHIBITION stood at 15.7%. Turning to `CN(Cc1ccco1)[C@@H]1CN(Cc2ccc(F)cc2)[C@@H]2CCCO[C@H]12`, the INHIBITION amounted to 81.2%. Turning to `CCCc1nc(NCCCOCC)c2c(n1)c(C)nn2CC`, the INHIBITION is recorded as -1.4%. With `NC(=O)CCC1CCCN(c2ccc3ccc(F)cc3n2)C1` (centres undefined) the figure was -65.4%; with `COc1ccc(CC(=O)N2CC(=O)NCC(C)(C)C2)cc1`, 60.1%; with `Cc1ccc(-c2nc(CC3CCN(C)CC3)no2)cc1N1CCNC1=O`, 14.1%. `Cc1nnc([C@]23COC[C@H]2CN(Cc2cnn(C)c2)C3)o1`: the INHIBITION is on record as 23.1%. With `CCCc1n[nH]c(C2CN(Cc3nnc(C4CC4)n3C)CCO2)n1` (centres undefined), the INHIBITION is listed as 50.1%. For `CCc1n[nH]c(C2CN(C(=O)c3cnn(CC)c3)CCO2)n1` (centres undefined), the INHIBITION was -8.11%. Regarding `O=C(NCc1ccccc1)N1CCC2(CC(=O)N(c3ccccc3)C2)C1` (centres undefined), the INHIBITION was -14.7%. As to `NC(=O)c1nc(CC(=O)Nc2cccc(C(F)(F)F)c2)no1`, the INHIBITION is -14.8%. In the case of `Cc1ccc(CN(C(=O)NCC2CCCO2)C2CC2)o1` (centres undefined), the INHIBITION is given as -56.2%.

Regarding `CC(C)(C)C(=O)NCC(=O)Nc1cccnc1`, the INHIBITION is reported as 45.5%. Turning to `Cc1ccc(O)c(CNC2CCCN(Cc3noc(C4CC4)n3)C2)n1` (centres undefined), the INHIBITION stood at 15.3%.

As for `Cc1cc(C(=O)CN2CCN(c3cnccn3)CC2)c(C)n1C(C)C`, the INHIBITION is recorded as 17.7%. Regarding `Cc1cnccc1N1CCN(c2nccc(CCC(F)(F)F)n2)CC1`, the INHIBITION amounted to 83.2%.

As for `CCC1(CO)CCCN(Cc2nccn2Cc2ccccc2)C1` (centres undefined), the INHIBITION is on record as -82.2%. Turning to `Cc1cccc(OCC(O)CN2CCN(c3nccs3)CC2)c1` (centres undefined), the INHIBITION is 77.4%.

Take `CC(C)OCCCNC(=O)C1CCCN(c2ccc3nncn3n2)C1` (centres undefined): the INHIBITION is 32.3%. Turning to `CC(C)C(=O)N1CCN(Cc2csc(-c3ncccn3)n2)CC1`, the INHIBITION is 41.8%.

Turning to `COCc1nc(CN2C(=O)OC[C@@H]2C(C)C)no1`, the INHIBITION is 27.6%. As for `CC(C)OCc1cccc(CNc2cnn(C)c(=O)c2Cl)c1`, the INHIBITION was 85.2%. The value for `CN(CC1CCOC1)c1ccc(Br)cn1` (centres undefined) was 44.2%; that for `Cc1ncc(C(=O)NCCNc2ccncc2)s1` was -21.3%. With `CC(C)(C)CC(=O)N1[C@@H](c2ccco2)[C@@H](CO)C[C@]12CCCCNC2=O` the figure was 22.2%; with `Cn1cc(Cl)cc1C(=O)N1CCCN(Cc2ccccc2)CC1`, 16.97%.

As for `CCN(CCCc1ccccc1C)S(C)(=O)=O`, the INHIBITION was 14.1%. The value for `CN1CCC(Oc2ccc(NC(=O)c3cccc(Cl)c3)cc2)CC1` was 65.1%; that for `Cc1ccc(-n2cc(C(=O)NCC(C)Cn3cccn3)nn2)cc1` (centres undefined) was 27.6%. As for `COCC1(C(=O)N[C@H]2CN(c3noc(C)n3)C[C@@H]2C2CC2)CCC1`, the INHIBITION is reported as 2.79%. As for `O=C(C1CCOC1)N1CCC2(CCN(Cc3nccs3)C2)CC1` (centres undefined), the INHIBITION came out at 46.2%. In the case of `CN(C)Cc1csc(-c2nccn2CCc2cccnc2)c1`, the INHIBITION was 59.1%. Consider `Cc1ccc(C(=O)N2CCC3(CC(N(C)c4ccncn4)C3)C2)cn1` (centres undefined), for which the INHIBITION is 41.2%. Take `Cc1ccc2c(c1)c(CNC(C)Cn1nc(C)cc1C)nn2C` (centres undefined): the INHIBITION turned out to be 10.9%. Consider `Cc1cccc2c1N(C)C(=O)C21CC(=O)Nc2c1cnn2C(C)(C)C` (centres undefined), for which the INHIBITION is given as -23.9%. For `O=C(C1CCCO1)N1CCCn2c(nnc2Cn2ccnc2)C1` (centres undefined), the INHIBITION was determined as -12.4%.
